# Most compounds without a hit are left out; they make up all but 15% or so of the library.
# Sm TGR block: S. mansoni TGR enzyme inhibition; actives 3% (n = 360,000); Q962Y6; AID 485364; purified TGR, DTNB reduction, TNB absorbance 405 nm; Potency, µM (titrated, usually from 114 µM), without a hit: at the highest dose activity change, negative = inhibition, most hits filed as inhibitors; further: potency means the concentration at half of the fitted maximal effect; on the % scale 0 is the no-effect control and ±100 the full control effect; nearly all actives have a fitted effect of over 60% in size
#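 Kinetic colorimetric format: TGR-catalysed, NADPH-driven DTNB reduction monitored via TNB absorbance. Enzyme dispensed at 20 nM; compound exposure 15 min at room temperature before reaction start.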
# Pf growth 48h: inhibits P. falciparum growth in the first generation, 48 h; P. falciparum luciferase growth in erythrocytes, 48 h; Potency, µM (doses to about 28.7 µM), inactives show at the highest dose activity change, negative = inhibition, hits mostly inhibitors; actives 5.9% (n = 310,000); AID 504832; further: potency means the concentration at half of the fitted maximal effect; on the % scale 0 is the no-effect control and ±100 the full control effect
#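 Parasite viability was followed by luminescence of a genomically integrated firefly luciferase. Cultures held 0.1% parasitemia at 2% hematocrit (final), incubated under 5% CO2 at 37 C.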
# HCV inh: HCV inhibition | Huh7.5.1 HCVcc-Cre infection, luciferase reporter, 44 h | Potency, µM (series often up to 41.8 µM), without a hit: at the highest dose activity change, negative = inhibition, actives largely listed as inhibitors | actives 3.4% (n = 340,000); further: potency means the concentration at half of the fitted maximal effect; on the % scale 0 is the no-effect control and ±100 the full control effect
#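 Compounds are dispensed onto cells plated 4 h earlier at 1,000 per well, with HCVcc-Cre virus (about 0.5 moi) added next. Following 44 h of culture, luminescent signal is measured for 15 sec after 15 min with substrate at room temperature.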
# SARS PLP yeast: inhibitors of SARS-CoV papain-like protease in yeast. S. cerevisiae expressing SARS-CoV PLpro, growth rescue. Potency, µM (doses to about 32.9 µM), for the others: top-dose activity, positive = growth rescue, hits mostly activators. actives 0.19% (n = 330,000); calls by dose curve; further: potency means the concentration at half of the fitted maximal effect; 0% is about no effect; nearly all actives have a fitted effect of over 55% in size
# Pf growth 96h: P. falciparum growth inhibition at 96 hour, primary screen for plastid delayed-death inhibitors | P. falciparum luciferase reporter growth, 96 h | Potency, µM (doses to about 28.7 µM), for the others: at the highest dose activity change, negative = inhibition, most hits filed as inhibitors | actives 6.9% (n = 320,000) | AID 504834; further: potency means the concentration at half of the fitted maximal effect; on the % scale 0 is the no-effect control and ±100 the full control effect
#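 Compounds incubated with erythrocytes infected by luciferase-expressing P. falciparum (2% hematocrit, 0.05% parasitemia final) for 96 hours, 37 C in 5% CO2. Growth inhibition scored as decreased luciferase luminescence.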
# HCMV inh: human cytomegalovirus inhibition | HFF cells, HCMV-luciferase reporter, 72 h; active compounds read low | activity change, negative = inhibition, % at 57.5 µM | actives 4.5% (n = 410,000); in the data active means activity change below about -60%; inconclusive means no clear call, values can overlap the other calls; inactive means above about -39%; further: on the % scale 0 is the no-effect control and ±100 the full control effect
#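 Screen run at 2 compound doses on HFFs infected with reporter HCMV, MOI 1 PFU/cell. Luciferase activity from cell lysates at 72 h post infection gave inhibition relative to buffer-only and Salinomycin wells.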
# Starred values were filed as active, the others as inactive; i = inactive; ? = inconclusive; . = no result shown; [ ] = remark or other dose. Unless noted, the call rests on the fitted dose curve; in most records, active means well fitted curve in the direction sought with a large enough effect; inconclusive means small, poorly fitted or top-dose-only effect, or another doubt; inactive means no such curve, though single readings can be large; an effect the other way counts as inactive or inconclusive.
SMILES,Sm TGR block,Pf growth 48h,HCV inh,SARS PLP yeast,Pf growth 96h,HCMV inh
CN1CCN(c2ccc(F)cc2N)CC1,0%,23%,13%,1%,?,33
C#CCn1c2ccccc2c2nc3ccccc3nc21,-2%,-1%,20%,-3%,?,2
CC1=C(C#N)C(/C=N/OCc2ccc(F)cc2Cl)CC(=O)N1 (stereo not drawn),6%,i,2%,4%,-17%,-80*
O=C(Nc1cccc(-c2cn3ccsc3n2)c1)c1ccccc1,-7%,90%,25µM*,0%,7%,17
CN(C)CCC=C1c2ccccc2C(C)(C)c2ccccc21,.,?,.,.,6.7µM*,.
Cc1ccc(Cn2nnnc2CN2CCC(c3nc4ccc(Cl)cc4[nH]3)CC2)cc1,-10%,?,?,-12%,?,-28
CC1(C)CC(NC(=O)C2CCN(S(=O)(=O)c3ccc(Cl)c(C(F)(F)F)c3)CC2)CC(C)(C)N1,.,.,?,.,.,-17
Cc1cccc(Cn2c(N3CCN(C)CC3)nc3c2c(=O)[nH]c(=O)n3C)c1,2%,15%,29%,1%,?,12
COc1cccc(Oc2ccc(C(F)(F)F)cc2NC(=O)C2=COCCO2)c1,21%,?,-27%,-2%,7.4µM*,-28
FC(F)(F)c1cnc(C(c2ccccn2)c2ncn[nH]2)c(Cl)c1 (stereo not drawn),-1%,12µM*,-5%,1%,?,-12
C/C(Cl)=C\Cn1c(O)c(N=NC(N)=S)c2cc(Br)ccc21,0%,10µM*,11µM*,-4%,?,-109*
CC(C)CC(=O)Nc1ccc(Nc2ccccc2)cc1,-3%,29%,2.8µM*,-22%,18%,36
CCOC(=O)c1c(CN2CCCCC2)n(C)c2cc(Br)c(O)cc12,9%,.,-25%,2%,.,1
Cc1cc(=O)[nH]c2nnc(SCc3c(F)cccc3Cl)n12,0%,.,.,.,.,-36
O=C(O)C1CC=CCC1C(=O)Nc1cccnc1 (stereo not drawn),-3%,9.3µM*,4%,-1%,86%,-29
C[C@@H]1C=C(C(=O)N2CCN(Cc3ccccc3)CC2)O[C@H](OCc2ccc(CO)cc2)C1,-35%,2%,-30%,-2%,-3%,4
O=C(OCCN1C(=O)c2cccc3c(N4CCOCC4)ccc(c23)C1=O)c1ccc(Cl)cc1Cl,-1%,?,?,21%,?,-29
Clc1ccc2nc(C3CCN(Cc4nnnn4C4CCCCC4)CC3)[nH]c2c1,-2%,12µM*,-6%,-1%,-23%,-10
O=C(O)CCCC(=O)Nc1cc([N+](=O)[O-])ccc1O,3%,3%,9%,0%,13µM*,-29
Cc1nn(-c2cc(C(F)(F)F)ccc2Cl)c2nc(C(Cl)(Cl)Cl)[nH]c(=O)c12,20µM*,?,0%,-1%,?,-26
CCOC(=O)C(C)NC(=O)CCc1nnc2ccc(N3CCC(C)CC3)nn12 (stereo not drawn),-17%,2%[0.00184 µM],22%,1%,?,3
CC(=O)Nc1nonc1-c1nnc(SCc2cccc(Br)c2)n1C,1%,.,.,.,.,-6
Cc1nnn(C23CC4CC(CC(CC(=O)Nc5cccc(F)c5)(C4)C2)C3)n1,1%,?,-2%,-1%,5%,-19
CCCCCCCCN1C(=O)[C@H](CC(=O)NCCCOCCCC)C[C@@]2(C(=O)OC)CC(C)(C)CC=C12,.,.,.,.,.,4
CCOc1cc2c(cc1OCC)-n1cccc1C(c1ccc(OC(F)F)cc1)NC2 (stereo not drawn),0%,13µM*,?,1%,36%,-24
Cc1nccn1-c1c2c(c(C#N)c3nc4ccccc4n13)CCCC2,.,.,12%,.,.,-12
COC(=O)c1ccc(-c2cc3onc(-c4ccccc4)c3c(=O)n2C)cc1,3%,33%,28%,-1%,56%,3

# From PubChem
